# Screen size: about 48,000 compounds; about 13,000 (27%) showed an effect of 50% or more. The list shows a part of the results.
# System: Wolbachia pipientis
# Test: Anti-Wolbachia Cell-Based Screen
# Format: functional
# Design: scale not given: in the data most compounds retested in dose-response had high values
# Settings: 5 µM
row,Compound,Percent Effect
1,CCCc1cnc(C)nc1N1CCC(F)(F)CC1,-3.547%
2,O=C(O)[C@@]12CN(c3cnccn3)C[C@@H]1CN(C1CCCC1)C2,11.78%
3,CCOCc1cnc2n1CCN(Cc1cccs1)C2C.O=C(O)C(F)(F)F (stereo unspecified),10.91%
4,CC(=O)N1N=C(c2ccccc2)OC1C(=O)N(C)CCc1ccccc1 (stereo unspecified),94.62%
5,Cc1cc(C)n(CCCN(CCN2CCOCC2)Cc2ccco2)n1,110.7%
6,O=C(NCC1(CO)CC1)c1cccc2ccccc12,-22.57%
7,CNC(=O)c1cc2c(nc1NC(C)C)CCNCC2,9.833%
8,Nc1ncc(-c2ccc(F)cc2)c(C2CCCNC2)n1 (stereo unspecified),107.7%
9,CC(=O)c1ccc(-c2cnn(CC(=O)Nc3cc(C)nn3C)c2)nc1,2.251%
10,CC(NC(=O)N(C)Cc1ccc(Cl)s1)c1ccccn1 (stereo unspecified),6.324%
11,N#Cc1cccc(CN2C[C@@H](NC(=O)C3CC3)[C@H]3OCCC[C@H]32)c1,101.9%
12,Cc1c(F)cccc1S(=O)(=O)NCCN.Cl,-3.419%
13,N#Cc1ccc(OC2CCN(C(=O)c3ccc(Br)o3)CC2)nc1,22.17%
14,Cc1ncc(C(=O)N2CC(C(=O)N3CCCCCC3)C2)c(C)n1,132.1%
15,COc1cccc(S(=O)(=O)N2C[C@@H](N(C)C)[C@H](C(C)C)C2)c1,-6.322%
16,COCCC(=O)N1CCCC1c1csc(Nc2ncccn2)n1 (stereo unspecified),107%
17,Cc1nn(C)c(N(C)C)c1CNCc1cccnc1-n1cncn1.Cl,6.556%
18,OCC(O)CN1CCc2onc(-c3ccc(C(F)(F)F)cc3)c2C1 (stereo unspecified),-7.135%
19,CCN(CC)C(=O)c1nc2c(s1)CCN(C(=O)Nc1ccccc1)CC2,97.77%
20,CC(C)CCN1CC2(CCCN(C(=O)c3cscn3)C2)CCC1=O (stereo unspecified),-17.51%
21,O=C(NCC1CCCOC1)c1ccc(-c2ccccc2)[nH]c1=O (stereo unspecified),111.2%
22,O=C(c1ccco1)N1CC[C@@H]2O[C@H](COCC3CCOCC3)CC[C@@H]21,-18.62%
23,CC(C)C(=O)N1CCCC12CCCN(C(=O)c1ccno1)C2 (stereo unspecified),-3.277%
24,COc1cc(N(C)Cc2cccc(-n3cccn3)c2)nc(N)n1,-41.52%
25,O=C(NCC(F)(F)C(F)F)c1cccnc1,-7.591%
26,COc1ccccc1C1CNC(=O)c2nc(-c3cnn(C)c3)[nH]c2C1 (stereo unspecified),-3.18%

row,Compound,Percent Effect
1,CC(=O)c1ccc(-n2ccc3nc(N4CCCC4)ncc3c2=O)cc1,-1.476%
2,CC(C)c1nn(C)c(N(C)C)c1CNCCC(=O)N(C)C.Cl,-2.081%
3,C=Cn1ncc(CN2C[C@@H]3C[C@@H](O)CN3C[C@H]2Cc2ccccc2)c1C,130.9%
4,COCCN(c1ccncc1)S(=O)(=O)c1cc(C)c(F)cc1F,-2.029%
5,O=C(c1ccco1)N1CCC(n2cc(-c3ccsc3)nn2)CC1,0.1659%
6,Cc1cnc(N2CC[C@@H]3CN(CCC(C)C)S(=O)(=O)[C@@H]3CC2)nc1,7.109%
7,CC(C)C1Nc2ccccc2C(=O)N1CC(=O)Nc1nc2c(s1)CCC2 (stereo unspecified),128.1%
8,CCS(=O)(=O)CC(=O)NCC1(c2c(F)cccc2F)CCCC1,-2.417%
9,Cn1nnnc1SCc1cc2c(cc1Cl)OCO2,119.1%
10,Cc1cncc(C2CCCN(C(=O)c3scnc3C)C2)n1 (stereo unspecified),-6.162%
11,CCc1ccccc1C(=O)N1C[C@@H](CN2CCOCC2)[C@@H](CO)C1,-4.214%
12,CCOCCN1CCc2cncnc2C1,24.85%
13,COc1ccc(CN2C[C@@H]3CN(Cc4ccncc4)C[C@@H]3C2=O)cc1.O=C(O)C(F)(F)F.O=C(O)C(F)(F)F,-12.53%
14,O=C(Nc1cccnc1)NC1CCN(c2ccccc2OC(F)F)C1 (stereo unspecified),-19.82%
15,Cc1nnc(NC(=O)NCc2ccnc(N(C)C)c2)s1,99.1%
16,CCOCCNC(=O)c1cccnc1Sc1cc(OC)ccc1OC,152.7%
17,CCc1nc(NC2CCCN(C(=O)c3cccs3)C2)c2cnn(C)c2n1 (stereo unspecified),96.59%
18,CC(=O)NCC(=O)N(CCc1ccccc1)C1CCOC1 (stereo unspecified),3.358%
19,COc1cc2nc3n(c(=O)c2cc1OC)CCN(C(=O)C1CCC1)CC3,115.6%
20,CN(C(=O)c1ccc(C2CCCO2)s1)C1CCS(=O)(=O)CC1 (stereo unspecified),4.966%
21,Cc1ccn2cc(C(=O)N3CCCC3c3c(C)nn(C)c3C)nc2c1 (stereo unspecified),3.405%
22,Cc1ncc(-c2nc3cc(S(=O)(=O)N4CCCC4)ccc3n2C)cn1,-2.365%
23,Cc1noc([C@H]2C[C@H]3OCC[C@H]3N(Cc3ccc(F)cc3)C2)n1.O=C(O)C(F)(F)F,9.305%
24,CC(C)NC(=O)[C@H]1C[C@@H]2[C@@H](C1)OCCN2Cc1cccs1.O=C(O)C(F)(F)F,-8.796%
25,CCCSc1ncccc1C(=O)NCc1ccc(N(C)C)cc1,112.3%
26,O=C(CN1CCCC1c1nc2cc(F)ccc2[nH]1)NCc1ccccn1 (stereo unspecified),-7.361%

row,Compound,Percent Effect
1,CCOc1ccccc1-c1noc(CN2CCOC(CN(C)C)C2)n1 (stereo unspecified),7.76%
2,O=C(c1coc(COc2cccc(F)c2)n1)N1CC[C@H](O)[C@@H](O)C1,-11.67%
3,CCN(C)C[C@H]1CC[C@@H](Cc2ccc3c(cnn3C)c2)O1,-8.878%
4,CC(C)(C)n1ncc2c(=O)n(CC(=O)NCc3ccccc3)cnc21,3.953%
5,CC(CS(C)(=O)=O)N(C(=O)CCc1ccc(Cl)s1)C1CC1 (stereo unspecified),-4.139%
6,c1nnc(Nc2cncc(C3CCCN3CC3CC3)n2)s1 (stereo unspecified),143.4%
7,Cc1cnn(C2CCCN(C(=O)COc3ccc(C(N)=O)cc3)C2)c1 (stereo unspecified),-8.397%
8,Cc1cccc(CNCc2ccc(NC(=O)NC(C)C)cc2)c1,97.74%
9,CNC(=O)[C@@H]1C[C@@H](N)CN1C(=O)CCSCc1ccccc1,-2.753%
10,CCn1cc(C(=O)N2CCCN(c3cccnn3)CC2)c2ccccc21,-8.81%
11,F[C@@H]1CN(CC2CCCCC2)C[C@@H]1OCc1nc2ccccc2o1,-16.46%
12,c1cncc(COCC2CNCc3nccn3C2)c1 (stereo unspecified),6.541%
13,Cc1cc(-c2cnn(CCNC(=O)C3CCCO3)c2C2CC2)on1 (stereo unspecified),-7.58%
14,CCN1CCN(C(=O)c2cc(C(=O)OC)nn2-c2ccccc2)CC1,-11.35%
15,O=c1cc(CN(CCO)C2CC2)nc2ccccn12,-7.428%
16,CCC(CNC(=O)Nc1cnn(CC)c1)N1CCc2ccccc2C1 (stereo unspecified),115.3%
17,COc1nn(C)cc1C(=O)N1CCC(c2nnc(-c3ccsc3)o2)CC1,120.9%
18,CN1CCCN(C(C(=O)O)c2ccc3c(c2)OCO3)CC1 (stereo unspecified),-6.004%
19,Cc1[nH]nc2ncc(C(=O)N3CCN(CC(C)(C)O)CC3)cc12,-29.67%
20,COc1ccc(CNC(=O)Nc2ccc(S(=O)(=O)C(F)F)cc2)cc1,6.35%
21,CC(C)C(NC(N)=O)C(=O)N1CCN(c2ccccc2Cl)C(=O)C1 (stereo unspecified),3.196%
22,CCCN1CC2(CCN(C)CC2)CC1C(=O)NCc1cc(C)nn1C (stereo unspecified),6.557%
23,Cc1cc(C)n(CC2CCCN2CCCS(N)(=O)=O)n1 (stereo unspecified),-6.761%
24,Cc1nc(C2(NC(=O)NCc3cc(C#N)ccc3F)CCCC2)no1,-8.279%
25,Cc1ccsc1CN1CC[C@H]2OCC[C@@]2(C(=O)N2CCCO2)C1.O=C(O)C(F)(F)F,103.7%
26,O=C(c1ccc2nccnc2c1)N1C[C@@H](CN2CCCC2)[C@@H](CO)C1,-11.65%

row,Compound,Percent Effect
1,Cc1cccc(NC2CCN(C(=O)Nc3cc(C)on3)CC2)n1,-9.175%
2,CC(C)c1nnc2ccc(N3CCC(C(=O)Nc4nccs4)CC3)nn12,11.38%
3,CNS(=O)(=O)c1ccc(CN2CCCC2c2ccc(F)cc2)cc1 (stereo unspecified),-2.722%
4,CCN1CCN(Cc2c(C3CCCC3)[nH]c3ncccc23)CC1,101.4%
5,CN(C)C(=O)COCc1nnc2n1CCN(Cc1ccsc1)C2.O=C(O)C(F)(F)F,3.675%
6,O=C(O)[C@@H]1CN(C2CCCCC2)C[C@H]1C1CC1,8.818%
7,N#Cc1ccc(CC(=O)N2CCC(Nc3cccnn3)CC2)cc1,101.7%
8,CCS(=O)(=O)N1CCC(c2nnc(C(F)(F)F)o2)CC1,-1.552%
9,CC1(C(=O)NCc2cccnc2Oc2ccc(F)c(F)c2)CCCNC1 (stereo unspecified),-1.745%
10,CC(Nc1ccc(CN2CCCC2=O)cc1)C(=O)N(C)CCC#N (stereo unspecified),4.456%
11,CN(CC(=O)NC(C)(C#N)C1CC1)Cc1nc2ccccc2n1C (stereo unspecified),-1.45%
12,COc1ccc(C2(C(=O)N3CC[C@@]4(O)CCNC[C@H]4C3)CCCC2)cc1,-11.98%
13,CS(=O)(=O)N[C@@H]1CN(Cc2ccoc2)C[C@@H]2CCCO[C@@H]21,-8.721%
14,Cc1ncsc1CN1CCn2c(COc3cccnc3)cnc2C1C.O=C(O)C(F)(F)F.O=C(O)C(F)(F)F (stereo unspecified),-6.197%
15,COc1cnc(N2CCC(Oc3ccccc3OC)(C(=O)O)CC2)nc1,-8.18%
16,CCN(CC)c1ccc(NS(=O)(=O)c2cccnc2)cn1,2.803%
17,CCOc1nnc(CN2CCC(c3nc4ccccc4[nH]3)CC2)s1,-10.51%
18,O=C(O)C(F)(F)F.O=C([C@H]1C[C@H]2OCC[C@H]2N(C(=O)c2ccncc2)C1)N1CCCC1,-2.024%
19,Fc1ccc(CN2CC[C@H]3O[C@@H](COCc4cccnc4)CC[C@H]32)cc1.O=C(O)C(F)(F)F.O=C(O)C(F)(F)F,0.3958%
20,CC(O)c1cn(CC2CCN(C(=O)c3cccc(N(C)C)c3)CC2)nn1 (stereo unspecified),-11.02%
21,O=S(=O)(Cc1c(F)cccc1Cl)Cc1nnnn1C1CC1,95.69%
22,Cc1cc(Cc2ccc(F)cc2)cc(C2CCCNC2)n1 (stereo unspecified),73.78%
23,CC(C)c1nnc2n1CCN(C(=O)CN(C)Cc1ccccc1)C2,95.98%
